Compound activity: PubChem BioAssay, National Center for Advancing Translational Sciences (NCATS)
This is a sample that favours compounds with a hit; in the whole collection about 0.2% have one here.
LDHA inh: qHTS assay for inhibitors of human lactate dehydrogenase; L-lactate dehydrogenase A chain (Homo sapiens), P00338; purified LDHA, NADH/diaphorase-resazurin fluorescence; stronger effect = lower value; activity change, % (values are at about 110 or 230 µM); 480,000 compounds, 0.15% hits; AID 1347041, 2019; in the data active = activity change below about -30%; inconclusive = mostly about -25% to -30%
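Human LDH5 at 2 nM final in Tris HCl pH 7.4 with 0.06 mM NADH and 0.2 mM pyruvate, reacted 5 minutes at room temperature. Remaining NADH coupled via diaphorase/resazurin; resorufin fluorescence read at 0 and 20 minutes, normalized to enzyme-free and DMSO wells.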
miR-21 reporter: qHTS Assay for Modulators of miRNAs and/orActivators of miR-21; HeLa miR-21 FLuc reporter, luciferase, 48 h; Potency, µM (doses to about 38.3 µM), most hits filed as activators; 340,000 tested, under 10 active;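 also: miR-21 action dims this reporter so a rising signal means less miR-21 action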
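HeLa cells stably expressing CMV-driven firefly luciferase with a downstream miR-21 binding sequence, endogenously expressing miR-21, were treated with titrations (up to about 40uM final) for 48 hours at 37 degree Celsius. Luciferase luminescence was read after lysis.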
Anesthetic bind: qHTS Assay for Identification of Novel General Anesthetics. apoferritin/1-aminoanthracene competitive binding, fluorescence. Potency, µM (titrated, usually from 77.5 µM), hits mostly inhibitors. 350,000 compounds, 0.074% hits. AID 485281, 2010; also: nearly all actives have a fitted effect of over 20% in size
Target sequence (P02791 2-175 limits assumed): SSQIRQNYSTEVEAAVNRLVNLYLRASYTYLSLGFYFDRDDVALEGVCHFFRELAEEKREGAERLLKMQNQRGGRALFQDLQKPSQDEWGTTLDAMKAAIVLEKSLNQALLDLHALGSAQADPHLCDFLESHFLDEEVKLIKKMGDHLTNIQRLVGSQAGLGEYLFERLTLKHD
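10 uM apoferritin + 50% sat. 1-AMA, PBS; cpd 10 min RT; Ex380/Em535 endpoint; normalized to free probe vs complex; 4-param Hill fit; propofol titration as pos. ctrl.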
Hits are given with their value; – = inactive; ? = inconclusive; · = no result shown; ! = not active in a repeat. Unless noted, calls follow the shape of the dose curve; as a rule, active = well fitted curve in the direction sought with a large enough effect; inconclusive = small, poorly fitted or top-dose-only effect, or another doubt; inactive = no such curve, though single readings can be large; an effect the other way counts as inactive or inconclusive.

SMILES	LDHA inh	miR-21 reporter	Anesthetic bind
O=C(COc1ccccc1)NC12CC3CC(CC(C3)C1)C2	–	·	·
Cc1ccc(SCC(=O)NC2(C#N)CCCC2)nc1	–	·	·
CCC(CO)NC(=O)Nc1sc(C)c(C)c1C#N (centres undefined)	–	·	·
CCc1ccc(S(=O)(=O)c2cnc(SCC(=O)Nc3ccc(OC)cc3OC)[nH]c2=O)cc1	–	–	?
OCCNC(=S)Nc1ccc(Br)cc1	–	·	·
CCNC(=O)NC(=O)CSc1cc(C)c2ccccc2n1	–	·	·
CCOc1ccc2[nH]cc(S(=O)(=O)c3ccc(Cl)cc3)c(=O)c2c1	-44.2	–	?
NC(=O)c1ccc(COC(=O)c2ccc(Cl)cc2)cc1	–	·	·
Cc1n[nH]c(=S)n(/N=C/c2cccs2)c1=O	-31	–	–
Cc1cc(C)cc(OC(=O)c2cc(-c3ccc(Cl)cc3)on2)c1	–	–	–
Cc1cc(C(C)(C)C)ccc1OCCOCCN1CCCC1	–	–	?
O=C1CC(=O)N(Cc2ccco2)C(=O)N1	?	–	–
Cc1ccc(-c2nsc(NC(=O)c3oc4ccc(Cl)cc4c3C)n2)s1	–	·	·
Cn1c(SCC(=O)NCc2ccco2)nnc1-c1cccc(NC(=O)c2ccccc2)c1	–	·	·
Cc1ccc2c(C(=O)O)cc(-c3cccs3)nc2c1C	–	·	·
CCN(CC)c1ccc(/C=N/n2c(=S)[nH]nc(C)c2=O)cc1	-31	–	?
COc1ccc(S(=O)(=O)N2CCN(CC3CC=CCC3)CC2)cc1 (centres undefined)	–	–	–
O=C(COc1ccccc1)OCc1cc(=O)n2nc(C3CC3)sc2n1	–	–	?
O=C(COc1ccc(F)cc1)Nc1ccc2oc(-c3cccc(Cl)c3)nc2c1	–	·	·
Cc1cccc(OCC(=O)OCc2cc(=O)n3nc(C4CCCCC4)sc3n2)c1	–	–	15.8µM
COc1cccc(C(=O)N2CCN(C3CCN(Cc4ccccc4)CC3)CC2)c1	·	–	–
CC(C)COc1ccc(C(=O)Nc2nonc2-c2ccc(OC(C)C)cc2)cc1	-30.4	·	·
Cc1ccc(C(=O)NCC(=O)OCC(=O)c2ccc3c(c2)NC(=O)CO3)cc1C	–	–	?
CCOCC(=O)OCC(=O)NC12CC3CC(CC(C3)C1)C2	–	–	?
CCOc1ccccc1CN1CCC(N2CCOCC2)CC1	-31.3	–	–
SMILES	LDHA inh	miR-21 reporter	Anesthetic bind
COc1ccccc1NC(=O)CN1CCCCC1	–	–	–
O=C(COc1cc(O)c2c(=O)cc(-c3ccccc3)oc2c1)N1CCCCC1	–	·	·
CCN(C(C)C(=O)Nc1ccc(C)cc1)S(=O)(=O)c1cccc2cc(C)cnc12 (centres undefined)	–	·	·
Cc1ccc(NCc2ccccc2O)cc1	–	–	?
Fc1ccc2[nH]c3c(NCCN4CCOCC4)ncnc3c2c1	-35	–	–
O=c1c(=O)n(-c2ccc(F)c(F)c2)ccn1Cc1c(F)cccc1Cl	–	·	·
CN(C)c1cccc(N=C2C=C(N3CCOCC3)CC(C)(C)C2)c1	-31	–	–
Cc1ncc(-c2ccc(S(=O)(=O)Nc3ccc(C)c(C)c3)cc2)o1	–	·	·
Cc1cnc(NC(=O)C(C)N2CCN(C)CC2)s1 (centres undefined)	-30.6	–	–
CN(C)c1ccc(-c2c3ccccc3nc3ccccc23)cc1	–	·	·
CN1OC[C@@H]2CN(S(=O)(=O)c3cccc4ccccc34)[C@H](c3ccc(-c4ccccc4)cc3)C[C@@H]21	-30	·	·
c1ccc(CCc2nnc3sc(-c4ccc5ccccc5n4)nn23)cc1	–	·	·
C[C@H](NC(=O)c1[nH]cnc1C(=O)Nc1ccc(Cl)cc1)C(=O)OC(C)(C)C	–	–	–
N#Cc1nc(-c2ccccc2Cl)oc1N1CCOCC1	-32.4!	–	–
Cc1ccc(CN2CCC(N3CC(C)OC(C)C3)CC2)cc1 (centres undefined)	-32.5	–	–
COc1cc(S(=O)(=O)N2CCC(C(N)=O)CC2)c(OC)cc1Cl	–	·	·
COc1cccc(N2C(=O)CN(C3CCCCC3)[C@H]3CS(=O)(=O)C[C@H]32)c1	–	·	·
CCn1cc(S(=O)(=O)Nc2ccc(F)cc2C)cn1	–	·	·
CCOc1ccc(S(=O)(=O)N(CC(=O)Nc2cccc(OC)c2)c2ccccc2)cc1	–	·	·
COc1cc(CCc2ccccc2)c(C(=O)O)c(O)c1CC=C(C)C	–	·	·
CC(C)Oc1ccc(C(=O)Nc2nonc2-c2ccc(OC(C)C)cc2)cc1	–	–	–
Cc1ccc(CCNC(=O)c2cc3c(s2)-c2ccccc2OC3)cc1	-36	–	–
O=C(COC(=O)Cn1cnc2ccccc2c1=O)Nc1ccc(Cl)cc1	–	–	?
COc1ccc(C(=O)COC(=O)CCC(=O)c2ccc3c(c2)OCCO3)cc1	–	·	·
CCN(CC)CCNCc1sccc1C	–	·	·
SMILES	LDHA inh	miR-21 reporter	Anesthetic bind
Cc1cccc(NC(=O)c2nc[nH]c2C(=O)N[C@@H](C)C(=O)OC(C)(C)C)c1	–	–	18µM
CCC(=O)Nc1cccc(-c2nnc(SCC(=O)NCc3ccco3)n2C)c1	-30.6	–	–
CC(C(=O)Nc1ccc(F)c(F)c1)N1CCN(C)CC1 (centres undefined)	-30.3	–	–
CC(C)c1ccc(OC(=O)c2cc(-c3ccccc3)on2)cc1	–	–	14.1µM
O=C(NCCc1ccc(Cl)cc1)c1cc2c(s1)-c1ccccc1OC2	–	–	–
Cc1ccc(NC(=O)c2ccc(S(=O)(=O)N3CCCCC3)cc2)cc1	–	–	–
CCN(CC)S(=O)(=O)c1ccc(Cl)c(NC(=O)COC(=O)c2cc(=O)c3ccccc3o2)c1	–	·	·
Cc1ccc(CNC(=O)c2cc(COc3c(F)cccc3F)on2)s1	–	–	13µM
CCCc1cc(=O)oc2cc(OS(=O)(=O)c3ccc(F)cc3Cl)ccc12	–	·	·
Nc1ccc(Sc2ccc([N+](=O)[O-])cc2)cc1	–	–	11µM
COc1cccc(NC(=O)C(c2ccc(Cl)cc2)C(C)C)c1 (centres undefined)	–	·	·
COc1cccc(CNc2ccc(F)c(Cl)c2)c1	–	–	8.9µM
O=C(/C=C/c1ccc(-c2ccccc2)s1)N(Cc1ccco1)C1CC1	–	·	·
Cc1nn(-c2ccc(Cl)cc2Cl)c(=O)c2ccccc12	–	–	–
CCOc1cccc2cc(-c3nc(-c4ccc(F)cc4)no3)c(=O)oc12	–	·	·
COc1cc(CCc2ccccc2)c(C(=O)O)c(O)c1C/C=C(/C)CCC=C(C)C	-38.4	·	·
COc1ccc(NC(=O)c2cc([N+](=O)[O-])ccc2O)cc1	-38.1	?	–
N#Cc1nc(-c2ccccc2Cl)oc1N1CCCCCC1	–	·	·
Cc1ccccc1S(=O)(=O)N1C[C@H]2CON(C)[C@H]2C[C@H]1c1cccc(-c2ccccc2)c1	–	·	·
CCOc1ccc(C2NC(=O)NC(CN3CCN(C(=O)OC(C)(C)C)CC3)=C2C(=O)OC)cc1 (centres undefined)	–	·	·
Cc1cc(C(C)(C)C)ccc1OCCN(C)C	-31.2	–	–
CCCCc1c(CCC)c(=N)c2ccccc2n1C	-37.3	–	–
CC(C)N1CCc2c(sc(N)c2-c2nc3ccccc3s2)C1	–	·	·
COc1ccc(NC(=O)c2cccc([N+](=O)[O-])c2)cc1	–	–	–
